AMA1 RON2 block: AMA1-RON2 (P. falciparum) interaction inhibition | 0.2% of 360,000 active | AID 720542 | AlphaScreen AMA1-biotinylated RON2 peptide binding | Potency, µM (series often up to 58.2 µM), hits mostly inhibitors; note: nearly all actives have a fitted effect of over 45% in size
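AMA1 (3D7) with his tag at 25 nM final met compounds first, then biotinylated RON2 peptide at 25 nM; detection used donor plus acceptor beads, 10 µg/mL apiece, read by AlphaScreen after 30 min at room temperature.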
Sm TGR block: inhibitors of Schistosoma mansoni thioredoxin glutathione reductase. Q962Y6. purified TGR, DTNB reduction, TNB absorbance 405 nm. Potency, µM (series often up to 114 µM), most hits filed as inhibitors. 3% of 360,000 active; note: nearly all actives have a fitted effect of over 60% in size
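Kinetic colorimetric format: TGR-catalysed, NADPH-driven DTNB reduction monitored via TNB absorbance. Enzyme dispensed at 20 nM; compound exposure 15 min at room temperature before reaction start.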
FMDV antiviral: antivirals against foot and mouth disease virus; 1.2% of 410,000 active; Potency, µM (doses to about 57.9 µM), usual class: inhibitors; FMDV antiviral cell-based qHTS; calls by dose curve; tested in HEK293T cells; note: read-out not given here; nearly all actives have a fitted effect of over 45% in size
AmpC detergent: inhibitors of E. coli AmpC beta-lactamase with detergent; AmpC hydrolysis of nitrocefin, absorbance 480 nm, 0.01% Triton; AID 485294; Potency, µM (top dose mostly 114 µM), hits mostly inhibitors; 0.041% of 370,000 active; note: nearly all actives have a fitted effect of over 25% in size
Target sequence (P00811 whole entry, looked up): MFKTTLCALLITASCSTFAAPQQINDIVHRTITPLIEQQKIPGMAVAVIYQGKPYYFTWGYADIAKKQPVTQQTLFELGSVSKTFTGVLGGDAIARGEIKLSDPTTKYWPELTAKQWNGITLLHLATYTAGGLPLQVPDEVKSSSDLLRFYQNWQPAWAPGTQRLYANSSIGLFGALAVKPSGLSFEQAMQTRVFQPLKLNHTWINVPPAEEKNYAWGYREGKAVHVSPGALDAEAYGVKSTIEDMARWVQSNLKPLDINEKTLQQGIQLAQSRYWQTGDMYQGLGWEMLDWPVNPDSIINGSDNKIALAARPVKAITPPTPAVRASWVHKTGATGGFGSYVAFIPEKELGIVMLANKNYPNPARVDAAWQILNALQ
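20 mM phosphate pH 7.0 + 0.01% (detergent screen) or 0.0001% Triton X-100; 5.3 nM AmpC reagent; cpd preinc 15 min RT; nitrocefin (800 uM stock) to start; A480 q20 s × 4 min; Activity was normalised to no-enzyme and no-compound control wells.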
AmpC no deterg: AmpC beta-lactamase inhibition without detergent; AmpC nitrocefin hydrolysis, absorbance 480 nm, 0.0001% Triton; Potency, µM (series often up to 57.1 µM), usual class: inhibitors; 0.52% of 330,000 active; AID 485341; note: nearly all actives have a fitted effect of over 20% in size
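AmpC (5.3 nM in the dispensed reagent) in 20 mM phosphate pH 7.0 with 0.01% (detergent screen) or 0.0001% Triton X-100 was preincubated with compounds for 15 min at room temperature. Nitrocefin was then added from an 800 uM solution, and hydrolysis was followed at 480 nm.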
Large screens that a line does not name were inactive. A selection: hits, their analogues and other compounds. The true share with any hit is near 4.1%. Unless noted, calls come from the whole dose curve; as a rule, active = well fitted curve in the direction sought with a large enough effect; inconclusive = small, poorly fitted or top-dose-only effect, or another doubt; inactive = no such curve, though single readings can be large; an effect the other way counts as inactive or inconclusive.

c1coc(C2Nc3ccccc3-c3nc4ccccc4n32)c1 (centres undefined)	AmpC no deterg 35µM
CC1(C)CC[C@]2(C(=O)n3ccnc3)CC[C@]3(C)[C@H](C(=O)C=C4[C@@]5(C)C=C(C#N)C(=O)C(C)(C)[C@@H]5CC[C@]43C)[C@@H]2C1	FMDV antiviral 1.4µM (no result: Sm TGR block, AmpC detergent, AmpC no deterg)
C=CCn1c(N2CCN(c3ccc(OC)cc3)CC2)nc2c1c(=O)n(C)c(=O)n2C	FMDV antiviral 28µM
CCCC(=O)OCC(=O)NCc1ccc(Cl)cc1	none
CCOc1ccc(C(=O)/C=C/c2cc(OC)c(OC)c(OC)c2)cc1	FMDV antiviral inconclusive
O=C(CCCc1ccccc1)c1ccc2c(c1)OCCO2	FMDV antiviral 7.9µM
N#CC1(c2ccccc2)CCCN1C(=O)c1ccc(Br)o1 (centres undefined)	Sm TGR block 40µM
COc1ccc(N2CCN(CC(O)COc3cc(C)ccc3C)CC2)cc1 (centres undefined)	FMDV antiviral inconclusive
CCCCN(CCCC)C(=O)c1cc(Cl)ccc1[N+](=O)[O-]	none
CCOCCCN(Cc1ccco1)S(=O)(=O)c1cc2c(cc1Cl)NC(=O)CO2	Sm TGR block 17.8µM (no result: AMA1 RON2 block, AmpC no deterg)
O=C(O)c1cccc(N/N=C/c2cc(Br)cc(Br)c2O)c1	none
COc1ccc2[nH]c3c(c2c1)CCNC3C (centres undefined)	none
O=S(=O)(c1ccccc1)N1CCC2(CCCN(Cc3cc(C(F)(F)F)cc(C(F)(F)F)c3)C2)CC1	none (no result: AMA1 RON2 block, Sm TGR block, AmpC detergent, AmpC no deterg)
COc1ccc(NC(=O)CN2C(=O)CSc3ccc(S(=O)(=O)N(C)C)cc32)cc1Cl	none (no result: AMA1 RON2 block, AmpC no deterg)
COc1cc(CN(C)CC2CCCN(CCc3cccc(C(F)(F)F)c3)C2)ccc1O (centres undefined)	Sm TGR block 28µM
C=C1CC[C@@H]2[C@](C)(CO)[C@H](O)CC[C@@]2(C)[C@@H]1C/C=C1/C(=O)OC[C@H]1O	none (no result: AMA1 RON2 block, Sm TGR block, AmpC detergent, AmpC no deterg)
Cc1ccccc1CNC(=O)CCS(=O)(=O)c1cc2c3c(c1)CCN3C(=O)CC2	none (no result: AMA1 RON2 block, AmpC no deterg)
COc1cc(-c2nnc(SCC(=O)N(C)C3CCCCC3)o2)cc(OC)c1OC	none (no result: AMA1 RON2 block, AmpC no deterg)
CCn1c(=O)cc(OCC(=O)NCc2ccc(C)o2)c2ccccc21	Sm TGR block 35µM
CCN1C(=O)/C(=C\c2ccco2)C(C(=O)OC)=C1C	none
O=C(Nc1c(-c2ccccc2)[nH][nH]c1=O)c1ccc(Br)cc1	none (no result: Sm TGR block, AmpC detergent, AmpC no deterg)
C=CCc1cc(/C=C/c2nc(O)c([N+](=O)[O-])c(=O)[nH]2)cc(OC)c1O	Sm TGR block 45µM
COc1ccc(-c2cc(=NCCCCCC(=O)O)c3cc(C)ccc3o2)cc1	none
CCN1C(=O)/C(=C\c2nc3ccccc3c(=O)n2CC)c2ccccc21	FMDV antiviral 25.1µM, AmpC detergent inconclusive
COc1ccc(NC(=O)Cn2cc(C(=O)c3ccccc3)c(=O)c3cc(OC)ccc32)c(OC)c1	none (no result: AMA1 RON2 block, AmpC no deterg)
CCCN(CCC)CCNC(=O)CS(=O)Cc1nc(-c2ccc(C)cc2)oc1C (centres undefined)	none
CC1CCCCN1c1nnc(NC(=O)c2cc(-c3ccc(Br)cc3)on2)s1 (centres undefined)	FMDV antiviral inconclusive, AmpC detergent inconclusive, AmpC no deterg 39.8µM
Cc1nc2ncccn2c1-c1csc(Nc2ccc(N(C)C)cc2)n1	AMA1 RON2 block 14µM, FMDV antiviral inconclusive (no result: Sm TGR block)
O=C(COC(=O)c1ccc[nH]c1=O)Nc1ccc(N2CCCCC2)cc1	FMDV antiviral 2.51µM (no result: Sm TGR block, AmpC detergent)
COc1cccc(Nc2cc(C)c3ccccc3n2)c1	none
CN1CCC(OC(=O)COc2ccc(Br)cc2)CC1	Sm TGR block 20µM
Cc1ccc(N(NC(=O)C(O)(c2ccccc2)c2ccccc2)C(=O)CCl)cc1	Sm TGR block 6.3µM, FMDV antiviral 8.9µM
O=C(c1ccc2c3c(cccc13)CC2)C1CCCN(Cc2ccncc2)C1 (centres undefined)	FMDV antiviral inconclusive
O=C(/C=C/c1ccco1)Nc1cc(Cl)ccc1C(=O)O	Sm TGR block inconclusive, AmpC no deterg inconclusive
c1ccc(-c2cn(C[C@H]3CC[C@@H]([C@@H]4CC[C@H](Cn5cc(-c6ccccn6)nn5)O4)O3)nn2)nc1	AMA1 RON2 block 1µM
Cc1nc2c(OCc3ccc(C(F)(F)F)cc3)cccn2c1N(C)CC1CC1	FMDV antiviral inconclusive (no result: Sm TGR block, AmpC detergent, AmpC no deterg)
CCOC(=O)c1cccc(NC(=O)/C=C/c2ccc3c(c2)OCO3)c1	FMDV antiviral 40µM, AmpC detergent inconclusive
Cc1ccc(C(=O)NC(=S)Nc2cccnc2Cl)cc1	Sm TGR block 15.8µM
Cc1cc2oc3c(c(=O)c2cc1C)C(c1ccc(F)cc1)N(CCCN1CCOCC1)C3=O (centres undefined)	none
OC(CNCc1ccccc1)Cn1ccc2ccccc21 (centres undefined)	AmpC no deterg 17.8µM
COc1ccc(NC(=O)CCn2c(=O)c3cccn3c3cccnc32)c(OC)c1	none (no result: AMA1 RON2 block, AmpC no deterg)
Cc1cc(C)cc(NC(=O)CSc2nc(-c3cccc(Cl)c3)nc3c2Cc2c(CO)cnc(C)c2O3)c1	Sm TGR block 35µM (no result: AMA1 RON2 block, AmpC no deterg)
Cc1ccc(Cl)cc1NC(=O)C(C)n1nnc2sc3c(c2c1=O)CCCC3 (centres undefined)	none (no result: AMA1 RON2 block, AmpC no deterg)
CCN(CC)C(=O)CSc1nc(-c2ccc(C)cc2)nc2c1Cc1c(CO)cnc(C)c1O2	Sm TGR block 20µM, FMDV antiviral inconclusive (no result: AMA1 RON2 block, AmpC no deterg)
Cc1ccc(C)n1-c1ccc(C(=O)N/N=C/c2ccncc2)cc1	Sm TGR block 25µM
OC(COc1ccc2ccccc2c1)CN1CCN(c2ccc(F)cc2)CC1 (centres undefined)	AmpC detergent inconclusive, AmpC no deterg 39.8µM
Cc1nc2ccn(Cc3cccnc3)c(=O)c2cc1C(=O)Nc1ccc(F)cc1F	none (no result: AMA1 RON2 block, AmpC no deterg)
CCc1noc(C)c1C(=O)Nc1ccc(S(=O)(=O)N2CCCCC2)cc1	none
Cc1ccccc1Cn1nnc2c(=O)[nH]c(C3CCN(C(=O)c4ccccc4)CC3)nc21	none (no result: AMA1 RON2 block, AmpC no deterg)
O=C(NCCc1ccc(Cl)cc1)C(=O)NCC(c1ccco1)S(=O)(=O)c1ccc(Cl)cc1 (centres undefined)	Sm TGR block 4µM (no result: AMA1 RON2 block, AmpC no deterg)
O=C(NCCN1CCOCC1)c1cnn(-c2ncc3c(n2)-c2ccccc2CC3)c1C1CC1	none (no result: AMA1 RON2 block, Sm TGR block, AmpC detergent, AmpC no deterg)
Cc1ccc(S(=O)(=O)c2ccc([N+](=O)[O-])o2)cc1	FMDV antiviral 17.8µM (no result: Sm TGR block, AmpC detergent, AmpC no deterg)
CCC1CN(CCNC(=O)c2cn3cc(C)ccc3n2)Cc2cc(OC)ccc2O1 (centres undefined)	none (no result: AMA1 RON2 block, Sm TGR block, AmpC detergent, AmpC no deterg)
Cc1ccc(-c2nc3c(c(SCC(=O)N4CCOCC4)n2)Cc2c(CO)cnc(C)c2O3)cc1	Sm TGR block 35µM
Cc1ccc2c(c1)-c1c(cnn1CC(=O)N(Cc1ccco1)C1CCCCC1)CO2	FMDV antiviral inconclusive, AmpC no deterg 50.1µM
CCOc1ccc(C(=O)Nc2ccc(C(=O)OCc3cc(=O)n4ccsc4n3)cc2)cc1	none (no result: AMA1 RON2 block, AmpC no deterg)
COc1ccc2[nH]c3c(c2c1)CCNC3c1ccc([N+](=O)[O-])o1 (centres undefined)	Sm TGR block 0.891µM

Screening results (PubChem BioAssay)
